“And” between values parts separate entries of the source, which are not always exact repeats. Identical values can stand only once. The panel holds about 83,000 compounds, 20% with a hit somewhere; the sample as a whole holds those more often.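 The test compound was applied at a single concentration to cells in 96-well plates for 48 hours, and percent growth was recorded.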
Experiments:
Assay in all cases: NCI-60 one-dose screen, 48 h (100 = growth as untreated, 0 = no growth, -100 = all killed)
Settings in all cases: 10 µM unless noted; active = growth percent below 10; inactive = the rest
NCI-H23 lung = system: NCI-H23 lung
NCI-H226 lung = system: NCI-H226 lung
NCI-H322M lung = system: NCI-H322M lung
HOP-62 NSCLC = system: HOP-62 NSCLC
NCI-H460 lung = system: NCI-H460 lung
HOP-92 NSCLC = system: HOP-92 NSCLC
NCI-H522 lung = system: NCI-H522 lung
A549/ATCC NSCLC = system: A549/ATCC NSCLC
786-0 renal = system: 786-0 renal
COLO 205 colon = system: COLO 205 colon
DU-145 prostate = system: DU-145 prostate
K-562 leukemia = system: K-562 leukemia
MALME-3M melanoma = system: MALME-3M melanoma
MDA-MB-231 breast = system: MDA-MB-231 breast
RXF 393 renal = system: RXF 393 renal
SF-268 CNS = system: SF-268 CNS
SF-295 CNS = system: SF-295 CNS
SF-539 CNS = system: SF-539 CNS
UACC-257 melanoma = system: UACC-257 melanoma
M14 melanoma = system: M14 melanoma

Measured: growth

O=C(/C=C/C=C/c1ccc2c(c1)OCO2)N1CCCCC1
inactive: NCI-H23 lung 95.6% and 102% | NCI-H226 lung 104% and 95% | NCI-H322M lung 101% and 113% | HOP-62 NSCLC 100% | NCI-H460 lung 109% and 113% | HOP-92 NSCLC 97.3% and 89.6% | NCI-H522 lung 115% and 81.1% | A549/ATCC NSCLC 104% and 98.5% | 786-0 renal 103% and 57.4% | COLO 205 colon 114% and 106% | DU-145 prostate 119% and 110% | K-562 leukemia 90.5% and 70.7% | MALME-3M melanoma 108% and 214% | MDA-MB-231 breast 98.6% and 98% | RXF 393 renal 105% and 110% | SF-268 CNS 114% and 99.2% | SF-295 CNS 85.4% and 107% | SF-539 CNS 109% and 101% | UACC-257 melanoma 114% and 106% | M14 melanoma 109% and 99.5%

CCCCCc1cc[n+](CC(=O)c2ccccc2)cc1
inactive: NCI-H23 lung 96.6% and 92.6% | NCI-H226 lung 96.8% and 89% | NCI-H322M lung 92.4% and 96% | HOP-62 NSCLC 90.5% and 108% | NCI-H460 lung 76.7% and 95.4% | HOP-92 NSCLC 67.7% | NCI-H522 lung 95% and 99.3% | A549/ATCC NSCLC 84.1% and 101% | 786-0 renal 97% and 96.3% | COLO 205 colon 87.3% and 101% | DU-145 prostate 105% and 110% | K-562 leukemia 113% and 104% | MALME-3M melanoma 100% and 108% | MDA-MB-231 breast 104% and 106% | RXF 393 renal 98.6% and 110% | SF-268 CNS 103% and 107% | SF-295 CNS 94.1% | SF-539 CNS 96.3% and 102% | UACC-257 melanoma 99% and 106% | M14 melanoma 100%

CC(CN(C)C)CN1c2ccccc2Sc2ccccc21 (stereo not given)
inactive: NCI-H23 lung 88.9% and 86% and 86.6% | NCI-H226 lung 132% and 112% | NCI-H322M lung 73.1% and 83.9% and 65.2% | HOP-62 NSCLC 92.2% and 78.2% and 80.8% | NCI-H460 lung 95% and 94.3% and 93.5% | HOP-92 NSCLC 21.4% | NCI-H522 lung 81.1% and 116% and 87.2% | A549/ATCC NSCLC 91.8% and 103% and 91.5% | 786-0 renal 59.5% and 45% and 69.1% | COLO 205 colon 48.4% and 84.5% and 85% | DU-145 prostate 97.3% and 111% and 90% | K-562 leukemia 67.2% and 72.1% and 49.8% | MALME-3M melanoma 81.7% and 101% and 95.8% | MDA-MB-231 breast 62% and 90% | RXF 393 renal 53.3% and 86.1% and 70.7% | SF-268 CNS 90.8% and 91.7% and 78.1% | SF-295 CNS 88% and 35.8% and 92% | SF-539 CNS 91.7% and 81.9% | UACC-257 melanoma 65.1% and 110% and 92.1% | M14 melanoma 47.9% and 81.3% and 75.8%

COc1ccc(/C=N/Nc2nc3ccccc3s2)cc1
inactive: NCI-H23 lung 105% | NCI-H226 lung 99.4% | NCI-H322M lung 86.7% | HOP-62 NSCLC 91.9% | NCI-H460 lung 97.3% | HOP-92 NSCLC 81.6% | NCI-H522 lung 89% | A549/ATCC NSCLC 93.9% | 786-0 renal 111% | COLO 205 colon 84.1% | DU-145 prostate 105% | K-562 leukemia 93.2% | MALME-3M melanoma 44.2% | MDA-MB-231 breast 86% | RXF 393 renal 97.5% | SF-268 CNS 106% | SF-295 CNS 97.1% | SF-539 CNS 94% | UACC-257 melanoma 103% | M14 melanoma 87.7%

Cc1c(O)nc(N)[nH]c1=O
inactive: NCI-H23 lung 93.8% | NCI-H226 lung 106% | NCI-H322M lung 104% | HOP-62 NSCLC 99.7% | NCI-H460 lung 104% | HOP-92 NSCLC 108% | NCI-H522 lung 99.5% | A549/ATCC NSCLC 99.9% | 786-0 renal 114% | COLO 205 colon 116% | DU-145 prostate 119% | K-562 leukemia 118% | MALME-3M melanoma 109% | MDA-MB-231 breast 104% | RXF 393 renal 118% | SF-268 CNS 123% | SF-295 CNS 97.4% | SF-539 CNS 106% | UACC-257 melanoma 105% | M14 melanoma 98.5%

COC(=O)CCOc1ccccc1
inactive: NCI-H23 lung 85.4% | NCI-H226 lung 105% | NCI-H322M lung 103% | HOP-62 NSCLC 101% | NCI-H460 lung 101% | HOP-92 NSCLC 86.2% | NCI-H522 lung 87.9% | A549/ATCC NSCLC 85% | 786-0 renal 95.3% | COLO 205 colon 118% | DU-145 prostate 110% | K-562 leukemia 71.7% | MALME-3M melanoma 91.8% | MDA-MB-231 breast 110% | RXF 393 renal 89% | SF-268 CNS 108% | SF-295 CNS 130% | SF-539 CNS 101% | UACC-257 melanoma 82.8% | M14 melanoma 106%
